# This is a sample that favours compounds with a hit; in the whole collection about 2.5% have one here.
# APE1 inh = APE1 (human) endonuclease inhibition | hit rate 0.35% among 350,000 | recombinant APE1, TAMRA/BHQ-2 abasic DNA cleavage fluorescence | AID 2517 | Potency, µM (highest dose often 65.8 µM), without a hit: top-dose activity change, negative = inhibition, usual class: inhibitors;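 further: plate controls were vehicle for no effect and reference inhibitor for full effect; nearly all actives have a fitted effect of over 55% in size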
#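 Substrate: short duplex with […] THF abasic site, 5'-TAMRA and 3'-BHQ-2, 50 nM final. APE1 at 0.75 nM, preincubated 15 min RT with compound. Fluorescence increase from first to third read measured activity.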
# L3MBTL1 block = L3MBTL1 (human) inhibition; AlphaScreen L3MBTL1–H3K9me1 peptide binding; hit rate 0.66% among 230,000; Q9Y468; Potency, µM (series often up to 57.1 µM), for the others: top-dose activity, negative = inhibition, usual class: inhibitors; further: on the % scale 0 is the no-effect control and ±100 the full control effect; nearly all actives have a fitted effect of over 60% in size
#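 First, the protein-peptide complex forms for 30 min at room temperature (L3MBTL1 50 nM, biotinylated H3K9me1 peptide 75 nM). Next, compounds are pin-transferred and incubated 30 min. Finally, AlphaScreen beads are added and read after 30 min.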
# POLI inh = blocks human DNA polymerase iota activity | Q9UNA4 | Pol iota fluorescent replication assay, 10 min | Potency, µM (highest dose often 115 µM), inactives show top-dose activity, negative = inhibition, hits mostly inhibitors | hit rate 1% among 390,000 | AID 588590
#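 Pol iota at 10 nM preincubated 15 min with compounds at room temperature; reaction started with fluorescent substrate, 50 nM final. Fluorescence read kinetically at 0 and 10 min; buffer-only wells as negative control.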
# Pol beta inh = inhibitors of human DNA polymerase beta; Pol beta primer extension/strand displacement, fluorescence kinetic; Potency, µM (top dose mostly 114 µM), without a hit: at the highest dose activity change, negative = inhibition, actives largely listed as inhibitors; hit rate 1.3% among 340,000; AID 485314; further: on the % scale 0 is the no-effect control and ±100 the full control effect
#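 Enzyme-only controls used 10 nM Pol beta; buffer lacking enzyme served as negative control. Compound preincubated 15 min, then 50 nM substrate added; 0 and 10 min reads at room temperature.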
# Pol eta inh-1 = inhibitors of human DNA polymerase eta; Potency, µM (top dose mostly 114 µM), without a hit: top-dose activity change, negative = inhibition, usual class: inhibitors; hit rate 1.2% among 390,000; recombinant Pol eta, fluorescent DNA replication assay; Q9Y253; further: on the % scale 0 is the no-effect control and ±100 the full control effect
# Target sequence (Q9Y253 whole entry, looked up): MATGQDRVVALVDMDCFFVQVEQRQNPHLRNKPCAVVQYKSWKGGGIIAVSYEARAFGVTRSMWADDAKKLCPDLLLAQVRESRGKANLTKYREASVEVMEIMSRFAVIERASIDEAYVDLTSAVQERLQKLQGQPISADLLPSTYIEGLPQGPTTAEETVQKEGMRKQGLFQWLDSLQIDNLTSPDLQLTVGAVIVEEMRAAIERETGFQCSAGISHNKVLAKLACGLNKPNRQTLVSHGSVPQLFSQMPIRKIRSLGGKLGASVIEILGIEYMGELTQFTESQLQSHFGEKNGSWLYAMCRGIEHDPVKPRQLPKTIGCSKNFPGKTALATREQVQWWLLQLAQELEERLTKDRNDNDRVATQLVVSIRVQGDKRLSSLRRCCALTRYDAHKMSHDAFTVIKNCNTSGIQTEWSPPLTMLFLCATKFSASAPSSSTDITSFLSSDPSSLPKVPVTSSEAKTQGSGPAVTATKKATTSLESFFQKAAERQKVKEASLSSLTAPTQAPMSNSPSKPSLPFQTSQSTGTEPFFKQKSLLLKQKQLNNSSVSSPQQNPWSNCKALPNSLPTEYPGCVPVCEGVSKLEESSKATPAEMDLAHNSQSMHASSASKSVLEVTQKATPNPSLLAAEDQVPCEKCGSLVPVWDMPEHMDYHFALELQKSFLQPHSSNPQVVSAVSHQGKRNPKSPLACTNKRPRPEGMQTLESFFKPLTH
#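 Pol eta (10 nM) was preincubated with compounds for 15 min at room temperature, after which fluorescent replication substrate (50 nM final) was added to start the reaction. Fluorescence was read kinetically at 0 and 10 min.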
# Pol kappa inh-1 = blocks human DNA polymerase kappa activity | Q9UBT6 | purified Pol kappa, fluorescent DNA synthesis assay, 10 min | Potency, µM (titrated, usually from 107 µM), without a hit: at the highest dose activity, negative = inhibition, hits mostly inhibitors | hit rate 0.53% among 400,000 | AID 588579; further: on the % scale 0 is the no-effect control and ±100 the full control effect
#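 Inhibition of 10 nM Pol kappa is measured by a fluorescent read-out at 0 and 10 min following addition of 50 nM substrate (final), with a 15-min room-temperature compound preincubation.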
# TbPGK inh = validation of Trypanosoma brucei phosphoglycerate kinase inhibitors; TbPGK coupled GAPDH assay, Kinase-Glo luminescence; AID 686980; hit rate 79% among 500; Potency, µM (doses to about 57.5 µM), without a hit: top-dose activity change, negative = inhibition, hits mostly inhibitors; shares compounds with Pol kappa inh-1; further: on the % scale 0 is the no-effect control and ±100 the full control effect; nearly all actives have a fitted effect of over 65% in size
# POLI cherry-pick = Confirm cherry-picked inhibitors of human polymerase iota; shares compounds with Pol kappa inh-1; Pol iota primer extension, TAMRA/BHQ fluorescence; Potency, µM, most hits filed as inhibitors; hit rate 77% among 1,500; AID 720496
# Pol kappa inh-2 = Pol kappa (human) inhibition, cherry-pick confirmation. shares compounds with Pol eta inh-1. hit rate 76% among 920. AID 720501. purified Pol-kappa, fluorescent strand-displacement substrate. Potency, µM, most hits filed as inhibitors
# Pol eta inh-2 = confirmation of human DNA polymerase eta inhibitors. hit rate 64% among 2,600. Pol eta primer extension, TAMRA/BHQ fluorescence, 10 min. Potency, µM, actives largely listed as inhibitors. shares compounds with Pol eta inh-1
# Active calls of the source: *; ? = inconclusive; nt = no result shown; [ ] = remark or other dose. The call rests on the fitted dose curve; in most records, active means well fitted curve in the direction sought with a large enough effect; inconclusive means small, poorly fitted or top-dose-only effect, or another doubt; inactive means no such curve, though single readings can be large; an effect the other way counts as inactive or inconclusive. Potency means the concentration at half of the fitted maximal effect.
SMILES,APE1 inh,L3MBTL1 block,POLI inh,Pol beta inh,Pol eta inh-1,Pol kappa inh-1,POLI cherry-pick,Pol eta inh-2,others
COc1cc2c(NC3CCN(C(C)C)CC3)nc(N3CCCN(C)CC3)nc2cc1OCCCN(C)C,nt,nt,?,nt,nt,-17.1%,nt,nt,
O=C(CSc1nc2ccccc2o1)N/N=C/c1ccc(O)c(O)c1,?,nt,2.51µM*,?,3.55µM*,7.08µM*,16.8*,12*,TbPGK inh=3.26µM*;Pol kappa inh-2=8.44*
CCOC(=O)/C(=C\c1ccc(N2CCC(c3ccccc3)=N2)cc1)C(C)=O,nt,nt,-11.3%,nt,?,-5.3%,nt,?,
COc1ccc(-c2nn(C)c3sc(C(=O)Nc4cc(OC)c(OC)c(OC)c4)cc23)cc1OC,nt,nt,22.4µM*,44.7µM*,39.8µM*,50.1µM*,37.7*,60.1*,
CC(NC(=O)/C(C#N)=C/c1ccc(Cl)c([N+](=O)[O-])c1)c1ccccc1 (stereo not drawn),9.3%,-11.8%,-8.1%,-1.1%,-20.2%,-12.1%,nt,nt,
O=C(O)COc1ccc(/C=N/NC(=O)c2ccc(-c3csc(Nc4ccc(Cl)cc4)n3)cc2)cc1,3.55µM*,nt,2.82µM*,?,2.51µM*,7.94µM*,2.99*,10.7*,
Cc1nn(C)c2c1c(-c1ccccc1)cc(=O)n2CC(=O)NC(C)c1ccccc1 (stereo not drawn),nt,nt,?,14.1µM*,25.1µM*,?,33.6*,26.9*,Pol kappa inh-2=16.8*
NC(=O)N/N=C/c1ccc(-c2cccc(C(F)(F)F)c2)o1,-11.3%,4.3%,8.8%,-23.8%,-3.9%,0.1%,nt,nt,
Cc1nc2ccccc2n1CCc1nc2c3ccccc3nc(SCc3ccccc3F)n2n1,nt,nt,29.2%,2.0%,-8.1%,-3.5%[60.1 µM],nt,nt,
O=c1c(C(c2ccc(O)cc2)c2c(O)nc3n(c2=O)CCCS3)c(O)nc2n1CCCS2,?,-0.1%,?,-5.4%,12.6µM*,?,?,75.7*,
Cc1cc(/C=N/Nc2ccc([N+](=O)[O-])cn2)c(C)n1-c1ccc(C(=O)O)cc1,?,nt,17.8µM*,?,17.8µM*,79.4µM*,?,67.5*,
O=C1C(Cl)=C(NCCc2ccccc2)C(=O)c2ccccc21,nt,nt,3.55µM*,nt,22.4µM*,-1.6%,47.4*,47.8*,
COc1ccc(C(=O)N/N=C/c2ccc(OC)c(COc3c(F)c(F)cc(F)c3F)c2)cc1,-0.7%,nt,44.7µM*,50.1µM*,?,-15.6%,?,nt,Pol kappa inh-2=?
CCOC(=O)C(CCc1ccccc1)NC(C)C(=O)N1Cc2cc(OC)c(OC)cc2CC1C(=O)O (stereo not drawn),nt,nt,nt,nt,nt,16.1%[60.1 µM],nt,nt,
O=C(CCN1C(=O)/C(=C\C=C\c2ccccc2)SC1=S)Nc1cccc(C(=O)O)c1,?,nt,-19.7%,50.1µM*,22.4µM*,79.4µM*,75.2*,53.6*,
COc1ccc(OC)c(NC(=O)c2cc3c(n(-c4ccc(Cl)cc4)c2=O)CC(C)(C)CC3=O)c1,nt,nt,40.7%,22.1%,-19.7%,-16.4%,nt,nt,
O=C1NC(=O)/C(=C/c2cccn2-c2ccc(P(O)O)cc2)N1,38.4%,nt,nt,nt,nt,nt,nt,nt,

# Compound activity as filed in PubChem BioAssay.
